# Only some compounds are listed: those with a hit (about 3% of all), similar ones and a draw of the others.
# PPC-1+TRAIL kill = kills PPC-1 cancer cells in the presence of TRAIL. PPC-1 cells + TRAIL, ATPLite viability luminescence. cell killing (% activity), % at 4 µM or 5 µM. 220,000 compounds, 0.41% hits;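 active means cell killing above 50% in the first pass at 4 µM, then a duplicate retest at 5 µM averaging 50% or more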;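 further: plate controls were cells with TRAIL plus DMSO for no effect and medium-only wells lacking cells for full effect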
# SENP6 block = blocks the human protease SENP6 | inhibition, % at 10 µM | Recombinant SENP6 catalytic domain, aminoluciferin luminescence | 330,000 compounds, 1.8% hits;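 active means inhibition above about 50% at the single tested dose, limit read from the data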;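 further: plate controls were DMSO wells with enzyme for no effect and DMSO wells lacking enzyme for full effect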
# TRAIL sens C8 = sensitizes caspase-8 expressing cells to TRAIL | 360,000 compounds, 1% hits | NB7+C8 cells + TRAIL, ATPlite viability luminescence | inhibition (viability loss, TRAIL sensitization), % at 10 µM;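 active means compounds causing at least 50% loss of cell viability in the single-dose screen, relative to plate controls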
# SENP8 block-1 = SENP8 (human) protease inhibition | Q96LD8 | recombinant SENP8, Nedd8 substrate fluorescence | inhibition, % at 20 µM | 360,000 compounds, 0.64% hits; in the data active means inhibition mostly above about 40%, no sharp cut-off; inactive means mostly below about 27%
# Target sequence (Q96LD8 whole entry, looked up): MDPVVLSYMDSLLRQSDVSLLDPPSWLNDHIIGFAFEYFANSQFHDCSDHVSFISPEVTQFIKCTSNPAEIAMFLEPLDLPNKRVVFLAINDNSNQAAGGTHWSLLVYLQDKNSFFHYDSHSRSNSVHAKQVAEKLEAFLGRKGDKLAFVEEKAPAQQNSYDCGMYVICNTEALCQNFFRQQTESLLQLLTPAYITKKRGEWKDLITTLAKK
# SENP7 inh = inhibitors of human SENP7 protease | inhibition, % at 5 µM | 330,000 compounds, 1.5% hits | Q9BQF6 | recombinant SENP7, Z-RLRGG-aminoluciferin luminescence, 40 min;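 active means inhibition above about 50% at the single test dose, limit read from the data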;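 further: plate controls were DMSO with enzyme for no effect and no enzyme buffer wells for full effect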
# SENP8 block-2 = SENP8 protease inhibition. Q96LD8. purified SENP8, Z-RLRGG-aminoluciferin cleavage, luminescence. inhibition, % at 10 µM. 330,000 compounds, 1.2% hits. AID 2540; in the data active means inhibition above about 50%
# SENP8 conf = human SENP8 inhibition, confirmed; shares compounds with SENP7 inh; Recombinant SENP8, Z-RLRGG-aminoluciferin luminescence, 60 min; inhibition, % at 12.5 µM; 6,200 compounds, 40% hits; AID 488912;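 active means mean inhibition across replicates above about 50%, limit read from the data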
# SENP6 confirm = confirmation of human SENP6 protease inhibitors. inhibition, % at 12.5 µM. shares compounds with SENP7 inh. AID 488915. 6,200 compounds, 58% hits. recombinant SENP6, Z-RLRGG-aminoluciferin luminescence
# SENP7 conf = confirmation of human SENP7 protease inhibitors; shares compounds with SENP7 inh; recombinant SENP7, Z-RLRGG-aminoluciferin luminescence, 40 min; inhibition, % at 12.5 µM; 6,200 compounds, 69% hits; AID 488917
# Casp3 SENP sel = inhibits human caspase-3 in SENP selectivity test | shares compounds with SENP7 inh | purified caspase-3, Z-DEVD-aminoluciferin luminescence, 60 min | inhibition, % at 12.5 µM | 6,200 compounds, 60% hits | AID 488918;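 active means mean inhibition above about 50%, limit read from the data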;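 further: plate controls were enzyme with DMSO for no effect and wells without caspase-3 for full effect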
# Target sequence (P42574 28-227 limits assumed): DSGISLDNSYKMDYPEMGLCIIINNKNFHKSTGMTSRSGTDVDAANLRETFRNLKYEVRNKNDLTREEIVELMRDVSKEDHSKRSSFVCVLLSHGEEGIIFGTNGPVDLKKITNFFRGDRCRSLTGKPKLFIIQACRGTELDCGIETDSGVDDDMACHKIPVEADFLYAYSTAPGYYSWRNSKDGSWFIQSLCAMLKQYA
# Luc interf = luminescence interference (SENP counter-screen); 6,200 compounds, 39% hits; shares compounds with SENP7 inh; AID 488919; Pre-incubated SENP8/Z-RLRGG-aminoluciferin, luciferase luminescence interference; inhibition, % at 12.5 µM;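 active means mean inhibition above about 50% when retested at one dose, limit read from the data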;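 further: plate controls were DMSO wells with completed reaction for no effect and substrate without enzyme for full effect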
# The depositor's hits bear a star; i = inactive; x = not tested or not shown.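 How the source made its calls, unless noted: active means mean inhibition above about 50% in the one-dose retest (limit read from the data); inactive means the rest.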
SMILES,PPC-1+TRAIL kill,SENP6 block,TRAIL sens C8,SENP8 block-1,SENP7 inh,SENP8 block-2,SENP8 conf,SENP6 confirm,SENP7 conf,Casp3 SENP sel,Luc interf
Cc1ccc(O)c(-c2cc(-c3ccc(F)cc3)no2)c1,x,77*,69*,-314,81*,57*,24,68*,56*,68*,4
CN(c1ccc(C(=O)Nc2ccc3c(c2)OCCO3)cc1)S(C)(=O)=O,36,57*,42,10,-13,36,59*,57*,85*,82*,65*
CC1(C(=O)Nc2cccc3ccccc23)CC1(Br)Br (stereo not given),5,60*,22,-386,8,23,12,21,5,5,-3
CN(C)C(=O)CCc1ccc2c3c([nH]c2c1)[C@]1(C)[C@@H](C(=O)N2CCCCC2)C[C@H](CC(=O)NCCCn2ccnc2)C(=O)N1CC3,x,x,0,7,3,x,x,x,x,x,x
CCOC(=O)c1cc2c(C)n(-c3ccc(OCC)cc3)c(C)c2ccc1=O,18,10,10,1,5,7,x,x,x,x,x
O=C(Cc1ccc(Cl)cc1)Nc1ccccc1C(=O)N1CCCCC1,x,-9,3,6,0,2,x,x,x,x,x
COc1nc(SCC(=O)Nc2ccccc2Cl)nc(N(C)C)n1,-23,85*,0,11,2,-3,12,8,3,7,13
CCOc1ccc(-c2cnc3ccccc3n2)cc1,19,96*,66*,-441,98*,93*,8,61*,79*,88*,58*
c1ccc(COc2ccc(OCCCn3cncn3)cc2)cc1,32,73*,30,24,77*,52*,74*,73*,89*,77*,74*
c1ccc2c(c1)Cc1cc3ccccc3nc1-2,x,98*,40,1,95*,92*,9,95*,100*,92*,36
O=c1c2ccccc2oc2ccc(-c3ccc4cc[nH]c4c3)cc12,x,50*,53*,-18,62*,53*,-10,4,8,3,-2
Cn1cccc1/C=C1\CCc2ccccc2C1=O,8,100*,61*,-12,43,95*,98*,98*,102*,97*,96*
CCCS(=O)(=O)N1CCN(Cc2ccc3c(c2)c2ccccc2n3CC)CC1,-7,-9,9,-31,-3,-7,x,x,x,x,x
CCCCn1c(CCC(=O)O)nc2cc(S(=O)(=O)N(CC)CC)ccc21,22,-18,-1,-22,-4,-7,x,x,x,x,x
CC1=NN(C(N)=S)C(=O)C1N=Nc1ccccc1[N+](=O)[O-] (stereo not given),x,x,3,28,x,x,x,x,x,x,x
COc1cc(NC(=O)OCc2ccccc2)c2ncccc2c1,x,x,-4,-44,x,x,x,x,x,x,x
COc1cccc(C(C(=O)NCC2CCCO2)N(C(=O)Cn2nnc3ccccc32)c2ccc(NC(C)=O)cc2)c1OC (stereo not given),x,8,-11,12,1,-5,x,x,x,x,x
COc1ccc(C(C)(O)c2nc(-c3cccc(F)c3)cs2)cc1 (stereo not given),x,x,-13,4,x,x,x,x,x,x,x
CC(=O)c1ccc(-c2cnc3c(NC=O)cc(-c4cnn(C)c4)cn23)cc1,x,x,12,i,x,x,x,x,x,x,x
CCc1ccc(OC(=O)/C=C/c2ccco2)cc1,x,89*,9,4,81*,69*,7,77*,94*,50*,18
Cc1cc(/C=C2\Cc3ccccc3C2=O)c(C)n1-c1ccccc1,23,48,71*,-393,5,65*,46,91*,97*,68*,14
N/C(=N\N=C\c1ccc(O)cc1)c1nonc1N,6,93*,18,7,98*,95*,97*,98*,102*,98*,96*
O=C(N=Nc1c(O)[nH]c2ccccc12)Nc1ccccc1,x,x,8,15,x,x,x,x,x,x,x
Cn1c2ccccc2c(=O)c2ccc(C#CC3(N)CCCCC3)cc21,x,-12,30,-465,0,-19,x,x,x,x,x
CCNC(=O)C1(C)CCN(C(=O)c2cccs2)C1 (stereo not given),x,x,-30,11,x,x,x,x,x,x,x
SMILES,PPC-1+TRAIL kill,SENP6 block,TRAIL sens C8,SENP8 block-1,SENP7 inh,SENP8 block-2,SENP8 conf,SENP6 confirm,SENP7 conf,Casp3 SENP sel,Luc interf
COc1ccc(C(=O)N2CCC(C)(C(=O)NS(=O)(=O)C3CC3)C2)cc1 (stereo not given),x,x,-9,29,x,x,x,x,x,x,x
Clc1ccc(-c2csc(-c3ccno3)n2)cc1,7,44,22,-23,58*,20,-5,10,36,35,9
CCN(C(=S)NC(=O)c1ccco1)c1cccc2ccccc12,x,70*,-16,-483,23,33,13,17,9,3,5
CCCc1nc(-c2ccc(-c3ccc(F)cc3)cc2)no1,15,52*,1,13,57*,6,14,16,20,28,13
COc1ccc(/C=N/N2C(=O)c3ccccc3C2=O)cc1,1,88*,-8,7,87*,79*,3,74*,70*,85*,25
N#C/C(=C(/O)c1ccccc1F)c1nc2cc(C(F)(F)F)ccc2s1,8,-6,6,6,6,-2,x,x,x,x,x
COc1ccc(-c2cc(-c3ccc(OC)cc3)[nH]n2)cc1,8,-19,-1,12,-1,6,x,x,x,x,x
CC1(C)OC2C(CO)OC(n3cnc4c(=S)nc(N)[nH]c43)C2O1 (stereo not given),x,x,11,-24,x,x,x,x,x,x,x
Cc1cccc(NC(=O)c2ccc(OC3CSC3)cc2)c1,47,94*,36,14,97*,91*,66*,89*,99*,93*,61*
Cn1ccc2cc(OCc3ccccc3)ccc21,x,x,1,4,x,x,x,x,x,x,x
COc1ccc(OC)c(CC(=O)Nc2ccc3c(c2)c(=O)n(C)n3Cc2cccc(C(F)(F)F)c2)c1,x,x,-4,-481,x,x,x,x,x,x,x
